Inconclusive results are not listed. Calls of active or inactive are those of the source. How the source made its calls, unless noted: active means hit-call score of the fitted dose curve at least 0.9, where 1 is the maximum; inconclusive means response in the unintended direction; inactive means score below 0.9.
Columns and labels:
THRA (gene 7067) = THRA (gene 7067) (UniProt P10827); assay: TOX21_TRA_COA_Agonist_Followup_ratio: Tox21 Thyroid Hormone Receptor alpha Agonism through Coactivator Recruitment Follow-Up Assay, Ratio (AID 2283948; active means hit-call score of the fitted dose curve at least 0.9, where 1 is the maximum; inactive means score below 0.9)
Method in brief: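 Read-out is the 520/495 nm emission ratio (ex 340 nm), scaled between DMSO-only wells as 0% and T3 wells as 100%. It reflects fluorescein-SRC-2 peptide recruitment to GST-TRα LBD detected via terbium anti-GST antibody.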

THRB (gene 7068) = THRB (gene 7068) (UniProt P10828); assay: TOX21_TRB_COA_Agonist_Followup_ratio: Tox21 Thyroid Hormone Receptor beta Agonism through Coactivator Recruitment Follow-Up Assay, Ratio (AID 2283963; active means hit-call score of the fitted dose curve at least 0.9, where 1 is the maximum; inactive means score below 0.9)
Method in brief: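 Agonism is measured as coactivator recruitment in a purified-protein TR-FRET format, using GST-TRβ LBD at 5.0 nM, fluorescein-SRC-2 peptide at 200 nM and Tb-labeled anti-GST antibody at 2 nM. Values are 520:495 nm ratios relative to DMSO (0%) and T3 (100%).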

[1] = TOX21_TR_RXR_BLA_Agonist_Followup_viability: Viability Assessment in the Tox21 Thyroid Hormone Receptor beta Retinoid X Receptor alpha (RXRa) Agonism Beta-lactamase (BLA) Follow-Up Assay (AID 2283970)
Method in brief: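 Luminescent ATP read (CellTiter-Glo) after 16h exposure of RXRa-UAS-bla HEK293T cells at 37C/5% CO2. Activity normalized to DMSO; signal loss scored as reduced viability.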

[2] = TOX21_PR_BLA_Followup_Antagonist_viability: Viability Assessment in the Tox21 HEK293 Progesterone Receptor (PR) Antagonism Beta-lactamase Follow-Up Assay (AID 2283936);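 further: cells exposed to compound with R5020 agonist for 16 h; hits lower the luminescence signal meaning cytotoxicity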
Method in brief: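 PR-UAS-bla HEK293T cells in medium with 2% charcoal-stripped FBS were treated with compounds plus R5020 for 16 hr at 37C. After the beta-lactamase read, CellTiter-Glo was added to the same wells and luminescence read after 30 min at room temperature.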

PGR (gene 5241) [3] = biological target: PGR (gene 5241) (UniProt P06401); assay: TOX21_PR_LUC_Followup_Agonist: Tox21 HEK293 Progesterone Receptor (PR) Agonism Luciferase Follow-Up Assay (AID 2283937; active means hit-call score of the fitted dose curve at least 0.9, where 1 is the maximum; inactive means score below 0.9)
Method in brief: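 In HEK293 cells stably expressing PR-A with a luciferase reporter, compounds were incubated 16 h at 37C, and induced luminescence was quantified with ONE-Glo, multiplexed with cell viability.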

PGR (gene 5241) [4] = biological target: PGR (gene 5241) (UniProt P06401); assay: TOX21_PR_LUC_Followup_Antagonist: Tox21 HEK293 Progesterone Receptor (PR) Antagonism Luciferase Follow-Up Assay (AID 2283938);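 further: curve fitted upward as signal gain over DMSO baseline despite antagonist label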
Method in brief: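 HEK293-PR-A-luc cells were precultured 5 days in medium with 10% charcoal-stripped FBS, seeded 3,000/well, then exposed to compounds in DMSO for 16 h at 37C. Luciferase was read by ONE-Glo luminescence after 30 min at room temperature.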

[5] = biological target: Thyroid hormone receptor alpha (Rattus norvegicus) + Thyroid hormone receptor beta (Rattus norvegicus) (UniProt P18113+P63059); assay: TOX21_TR_LUC_GH3_Agonist_Followup: Tox21 GH3 Thyroid Hormone Receptor Agonism Luciferase Follow-Up Assay (AID 2283939)
Method in brief: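 Agonist-mode confirmatory run: 15 concentrations (5 nM to 92 uM final) on GH3 rat pituitary cells, 24 h at 37C/5% CO2, T3 as positive control. Luminescence read with ONE-Glo after 30 min.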

[6] = TOX21_PR_LUC_Followup_Antagonist_viability: Viability Assessment in the Tox21 HEK293 Progesterone Receptor (PR) Antagonism Luciferase Follow-Up Assay (AID 2283940)
Method in brief: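 Loss of CellTiter-Glo ATP signal indicates cytotoxicity in HEK293-PR-A-luc cells grown in 10% charcoal-stripped FBS medium, seeded 3,000 per well and incubated 16 h with compound at 37C.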

[7] = TOX21_PR_LUC_Followup_Agonist_viability: Viability Assessment in the Tox21 HEK293 Progesterone Receptor (PR) Agonism Luciferase Follow-Up Assay (AID 2283941);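 further: loss of signal means cytotoxicity so actives lower viability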
Method in brief: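 Seeding: HEK293-PR-A-luc, 3,000 cells/well, 5 h at 37C. Treatment: compound in DMSO, 16 h, 37C. Read: CellTiter-Glo ATP luminescence, signal loss taken as lower viability.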

[8] = biological target: Retinoic acid receptor RXR-alpha (Homo sapiens) (UniProt P19793); assay: TOX21_TR_RXR_BLA_Agonist_Followup_ratio: Tox21 Thyroid Hormone Receptor beta Retinoid X Receptor alpha (RXRa) Agonism Beta-lactamase (BLA) Follow-Up Assay, Ratio (AID 2283968)
Method in brief: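 Agonism is scored as an increase in the 460:530 nm beta-lactamase substrate ratio over DMSO in RXRa-UAS-bla HEK293T cells exposed for 16 h to 11 compound concentrations.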

PGR (gene 5241), sequence (P06401 whole entry, looked up): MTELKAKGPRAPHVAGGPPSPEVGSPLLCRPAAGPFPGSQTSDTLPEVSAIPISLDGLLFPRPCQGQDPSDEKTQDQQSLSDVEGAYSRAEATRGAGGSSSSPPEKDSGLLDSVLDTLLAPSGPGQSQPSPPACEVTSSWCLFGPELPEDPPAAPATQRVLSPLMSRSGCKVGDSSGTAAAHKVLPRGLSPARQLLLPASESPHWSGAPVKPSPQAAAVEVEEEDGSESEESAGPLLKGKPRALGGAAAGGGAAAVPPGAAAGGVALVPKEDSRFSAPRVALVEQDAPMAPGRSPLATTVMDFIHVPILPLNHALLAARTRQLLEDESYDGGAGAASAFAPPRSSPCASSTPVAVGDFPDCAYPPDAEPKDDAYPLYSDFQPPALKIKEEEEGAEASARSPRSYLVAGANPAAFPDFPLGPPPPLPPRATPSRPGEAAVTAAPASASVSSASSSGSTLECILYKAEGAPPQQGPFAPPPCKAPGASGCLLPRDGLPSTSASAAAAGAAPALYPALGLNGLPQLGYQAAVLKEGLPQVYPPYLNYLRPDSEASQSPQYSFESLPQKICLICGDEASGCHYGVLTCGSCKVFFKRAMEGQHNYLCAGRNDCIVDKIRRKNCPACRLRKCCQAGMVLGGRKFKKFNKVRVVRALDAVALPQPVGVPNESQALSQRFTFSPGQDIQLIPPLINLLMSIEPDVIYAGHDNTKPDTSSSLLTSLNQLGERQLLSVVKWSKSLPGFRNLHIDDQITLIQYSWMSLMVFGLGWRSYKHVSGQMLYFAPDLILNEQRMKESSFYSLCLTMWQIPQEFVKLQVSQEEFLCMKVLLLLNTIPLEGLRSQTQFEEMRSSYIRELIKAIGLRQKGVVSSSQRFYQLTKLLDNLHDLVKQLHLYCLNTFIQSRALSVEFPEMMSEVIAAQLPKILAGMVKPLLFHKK
THRA (gene 7067), sequence (P10827 whole entry, looked up, the tested form may be a part): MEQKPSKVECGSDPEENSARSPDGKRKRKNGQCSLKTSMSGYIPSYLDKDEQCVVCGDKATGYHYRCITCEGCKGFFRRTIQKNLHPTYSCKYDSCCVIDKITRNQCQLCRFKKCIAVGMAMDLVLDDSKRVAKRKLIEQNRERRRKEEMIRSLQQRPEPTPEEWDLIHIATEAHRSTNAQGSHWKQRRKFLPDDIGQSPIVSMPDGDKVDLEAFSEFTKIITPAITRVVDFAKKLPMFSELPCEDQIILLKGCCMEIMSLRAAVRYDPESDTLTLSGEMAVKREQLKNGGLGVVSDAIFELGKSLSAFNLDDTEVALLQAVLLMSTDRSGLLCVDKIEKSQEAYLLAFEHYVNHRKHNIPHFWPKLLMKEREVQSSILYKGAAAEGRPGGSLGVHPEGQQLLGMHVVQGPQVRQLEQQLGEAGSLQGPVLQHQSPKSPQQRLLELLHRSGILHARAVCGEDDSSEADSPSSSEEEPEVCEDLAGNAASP
THRB (gene 7068), sequence (P10828 whole entry, looked up, the tested form may be a part): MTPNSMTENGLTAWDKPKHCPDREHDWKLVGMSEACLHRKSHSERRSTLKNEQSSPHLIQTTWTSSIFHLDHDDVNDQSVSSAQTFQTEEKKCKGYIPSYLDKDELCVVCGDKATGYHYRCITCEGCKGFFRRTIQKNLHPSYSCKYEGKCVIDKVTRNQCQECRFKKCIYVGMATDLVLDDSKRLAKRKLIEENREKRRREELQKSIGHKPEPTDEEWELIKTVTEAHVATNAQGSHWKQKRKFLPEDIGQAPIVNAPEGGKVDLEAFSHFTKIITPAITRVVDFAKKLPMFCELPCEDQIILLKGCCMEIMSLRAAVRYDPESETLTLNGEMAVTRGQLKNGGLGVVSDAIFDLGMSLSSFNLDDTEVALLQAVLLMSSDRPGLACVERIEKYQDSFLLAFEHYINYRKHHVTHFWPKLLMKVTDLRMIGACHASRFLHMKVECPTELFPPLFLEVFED
Retinoic acid receptor RXR-alpha (Homo sapiens), sequence (P19793 whole entry, looked up): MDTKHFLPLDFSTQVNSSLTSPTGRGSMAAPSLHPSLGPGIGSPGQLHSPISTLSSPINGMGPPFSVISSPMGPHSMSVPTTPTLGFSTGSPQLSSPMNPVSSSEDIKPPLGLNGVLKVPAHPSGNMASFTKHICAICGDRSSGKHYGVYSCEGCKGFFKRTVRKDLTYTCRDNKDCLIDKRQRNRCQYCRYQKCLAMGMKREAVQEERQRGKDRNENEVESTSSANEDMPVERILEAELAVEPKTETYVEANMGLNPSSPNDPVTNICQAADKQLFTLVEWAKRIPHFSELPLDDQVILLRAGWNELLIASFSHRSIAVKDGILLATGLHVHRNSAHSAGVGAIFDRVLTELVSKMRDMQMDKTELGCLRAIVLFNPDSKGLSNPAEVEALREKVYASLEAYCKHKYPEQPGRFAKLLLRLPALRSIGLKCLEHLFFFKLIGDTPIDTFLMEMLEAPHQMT
Thyroid hormone receptor alpha (Rattus norvegicus) + Thyroid hormone receptor beta (Rattus norvegicus), sequence (P63059 whole entry, looked up): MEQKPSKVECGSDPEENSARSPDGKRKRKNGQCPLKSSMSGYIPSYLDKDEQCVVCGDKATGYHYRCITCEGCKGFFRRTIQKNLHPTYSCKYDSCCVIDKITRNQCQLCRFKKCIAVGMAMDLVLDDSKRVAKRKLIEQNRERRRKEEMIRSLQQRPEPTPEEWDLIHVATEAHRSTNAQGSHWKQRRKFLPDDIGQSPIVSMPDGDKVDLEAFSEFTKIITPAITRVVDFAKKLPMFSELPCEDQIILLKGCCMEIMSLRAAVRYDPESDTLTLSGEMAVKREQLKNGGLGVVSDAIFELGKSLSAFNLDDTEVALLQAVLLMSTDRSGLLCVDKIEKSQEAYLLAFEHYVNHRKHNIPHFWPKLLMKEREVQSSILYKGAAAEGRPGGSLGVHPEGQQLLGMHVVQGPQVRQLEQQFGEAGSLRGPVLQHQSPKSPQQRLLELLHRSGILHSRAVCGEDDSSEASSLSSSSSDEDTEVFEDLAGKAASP
Thyroid hormone receptor alpha (Rattus norvegicus) + Thyroid hormone receptor beta (Rattus norvegicus), sequence (P18113 whole entry, looked up): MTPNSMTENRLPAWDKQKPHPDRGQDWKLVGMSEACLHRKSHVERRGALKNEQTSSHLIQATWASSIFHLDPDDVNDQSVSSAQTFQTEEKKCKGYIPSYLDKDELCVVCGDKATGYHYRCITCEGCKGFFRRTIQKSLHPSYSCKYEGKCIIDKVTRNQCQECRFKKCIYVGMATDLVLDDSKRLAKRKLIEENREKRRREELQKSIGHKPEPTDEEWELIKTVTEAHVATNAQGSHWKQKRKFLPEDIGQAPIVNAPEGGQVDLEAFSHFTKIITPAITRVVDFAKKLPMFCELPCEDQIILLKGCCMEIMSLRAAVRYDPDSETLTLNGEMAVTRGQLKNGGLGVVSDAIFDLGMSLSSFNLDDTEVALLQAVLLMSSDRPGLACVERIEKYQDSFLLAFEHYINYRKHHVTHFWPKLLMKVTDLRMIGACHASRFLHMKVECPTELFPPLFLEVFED

C[C@]12CC[C@H]3C(=CCc4cc(O)ccc43)[C@@H]1CCC2=O
outcome (THRA (gene 7067)): inactive
outcome (THRB (gene 7068)): inactive
outcome [1]: inactive

O=C(c1ccccc1)c1ccc(O)cc1O
outcome [2]: inactive
outcome (PGR (gene 5241) [3]): inactive
AC50 (PGR (gene 5241) [4]): 33.5 µM (active)
outcome [5]: inactive
outcome [6]: inactive
outcome [7]: inactive
outcome (THRA (gene 7067)): inactive
outcome (THRB (gene 7068)): inactive
outcome [8]: inactive
outcome [1]: inactive
